# In PubChem BioAssay AID1852 (Sanford-Burnham Center for Chemical Genomics, 2009):
# Among all 2,500 compounds or so, about 1,100 (44%) were called active. So high a share suggests a set chosen from earlier hits. This is one part of the list. A number with no mark means an inactive call.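 Rule for the calls: active = inhibition above 50% at 4 µM in the single-point screen; inactive = inhibition of 50% or less.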
# Test: blockers of TNF-a NF-kB luciferase induction – cell-based, HEK293T NF-kB-Luc, luminescence, selectivity assay for NOD1/NOD2 signaling inhibitor project, primary screen (AID 1852)
# Settings: TNF-a induced, 14 h, at 4 µM, stronger effect = higher value
row,SMILES,inhibition
1,COc1ccc(Cl)cc1/C=C/c1ccc2cccc(O)c2n1,47.4%
2,CC1CCCCC1NC(=O)/C(C#N)=C/C=C/c1ccccc1[N+](=O)[O-] (configuration not stated),47.1%
3,Cc1ccc(NC(=O)C2=C(c3ccccc3)S(=O)(=O)CCS2(=O)=O)cc1,65% (active)
4,CN1CCN(Cc2nc(Cc3cccc(F)c3)no2)CC1c1ccccc1 (configuration not stated),3.2%
5,COc1cc(/C=N/NC(=O)c2cc3c(ccc4ccccc43)o2)cc(OC)c1O,36.5%
6,CC(C)(C)c1ccc(/C=N/Nc2ccc(C(=O)O)cc2)cc1,-61%
7,N#C/C(=C(/O)COC(=O)CSc1ccc2ccccc2c1)c1nc2ccccc2[nH]1,90.4% (active)
8,Cc1ccc(C(=O)NC(=C(Cl)Cl)S(=O)(=O)c2ccccc2)cc1,97.7% (active)
9,O=C(Nc1cccc(NC(=O)c2ccc(-c3cccc(Br)c3)o2)c1)c1ccco1,-15.4%
10,Cc1cc(C)c(S(=O)(=O)/N=C2\C=C(NS(=O)(=O)c3ccccc3)C(=O)c3ccccc32)c(C)c1,94.9% (active)
11,Cc1c(CCC(=O)O)c(=O)oc2cc3oc4c(c3cc12)CCCC4,48.7%
12,Cc1cc(C(=O)Nc2nc(-c3ccccn3)cs2)ccc1[N+](=O)[O-],-1%
13,CCN1CCN(Cc2ccc(NC(=O)c3ccc(C)c(NC(=O)C(=O)c4c[nH]c5ccccc45)c3)cc2C(F)(F)F)CC1,26.4%
14,COc1ccccc1N1CCN(c2ncnc3sc(C)c(-c4ccccc4)c23)CC1,26.9%
15,O=C(CCl)Nc1cn(-c2ccccc2)nc1-c1ccccc1,-13.7%
16,Oc1c(I)cc(I)c2cccnc12,89% (active)
17,Cc1cc(C(=O)CCl)c(C)n1CCc1ccccc1,47.1%
18,COc1cc(OC)nc(-n2ncc(Br)c(Br)c2=O)n1,105% (active)
19,CC1CCN(C(=O)c2ccc(S(=O)(=O)Cc3cccc(F)c3)c([N+](=O)[O-])c2)CC1,16.5%

row,SMILES,inhibition
1,O=C(NC(NC(=S)Nc1ccc(Cl)cc1Cl)C(Cl)(Cl)Cl)c1cccc([N+](=O)[O-])c1 (configuration not stated),95.7% (active)
2,COc1c(F)c(F)c(C(=O)Nc2cccc(Cl)c2N2CCOCC2)c(F)c1F,46.2%
3,CC(CN1CCOCC1)OC(=O)Cc1ccc(Cl)cc1 (configuration not stated),12.4%
4,COc1cc(/C=N/NC(=O)c2ccc(-c3ccccc3)cc2)cc(OC)c1OC,63.8% (active)
5,COc1cccc(/C=C/c2ccc3ccccc3n2)c1OC(C)=O,-25.7%
6,Cc1csc(NC(=S)Nc2cccc(Cl)c2)n1,100% (active)
7,COc1ccc(NC(=O)Cn2nnc(-c3ccccc3NS(=O)(=O)c3ccc(OC)cc3)n2)cc1,70.7% (active)
8,COc1ccc(-c2cn[nH]c2-c2ccc(OC)cc2O)cc1,69.2% (active)
9,COc1ccc(Nc2oc(COc3ccccc3OC)nc2C#N)cc1,77.8% (active)
10,O=C1NC(=O)/C(=C\c2ccc(Oc3cnccn3)cc2)S1,-64.2%
11,CCN(CC)c1ccc(/C=C/c2ccc3ccc(OC)cc3[n+]2CC)cc1,38.2%
12,CC(Oc1ccc(Br)cc1)C(=O)Nc1nc(-c2ccccn2)cs1 (configuration not stated),90.7% (active)
13,O=C(Nc1nc(-c2ccccc2)cs1)c1ccc2c(=O)n3c(nc2c1)CCCCC3,106% (active)
14,O=C1C=C(N2CCOCC2)c2ccccc2C1=O,23.7%
15,CCc1c(C)sc2nc(C(C)C)nc(SCC(=O)N3CCc4ccccc4C3)c12,53.6% (active)
16,Cc1nc(N2CCN(C(=O)COc3ccccc3)CC2)c2c(C)c(C)sc2n1,23.4%
17,COc1cccc(C(=O)c2sc(NC(C)C)nc2N)c1,41.4%
18,Cc1ccc(NS(=O)(=O)c2ccc(-n3cccn3)cc2)c(C)c1,40.7%
19,Cc1cc2c(NCc3ccccc3)ncnc2s1,42.6%

row,SMILES,inhibition
1,COc1ccc(COC(=O)NC2CCN(S(=O)(=O)c3ccc(OC)cc3)CC2)cc1,20.6%
2,CN(CC1CCCO1)S(=O)(=O)c1ccc(C(=O)Nc2nc3cc4c(cc3s2)OCO4)cc1 (configuration not stated),69.7% (active)
3,COc1ccc2cc(C(N)=O)c(=Nc3ccc(C)cc3)oc2c1,62.3% (active)
4,Oc1c(CN2CCN(c3ccccc3)CC2)cc(Br)c2cccnc12,15.7%
5,COc1ccc(NC(=S)N2CCN(C/C=C/c3ccccc3)CC2)c(OC)c1,57.8% (active)
6,CC(=O)c1ccc(N2CCN(S(=O)(=O)c3ccc4c(c3)CC(C)N4C(=O)C3CC3)CC2)cc1 (configuration not stated),23.2%
7,CCCOC(=O)c1[nH]c2c(c1C)C(=O)CC(c1cc(OC)c(OC)c(OC)c1)C2 (configuration not stated),40.2%
8,CC(=O)c1c(C)oc2ccc(N(C(C)=O)S(=O)(=O)c3ccc(F)cc3C)cc12,-8.7%
9,C/C(=N\NC(=O)c1cccc2ccccc12)c1ccccn1,103% (active)
10,COCCN1CCN(C(=O)c2ccc3nc(Cc4ccc(OC)c(OC)c4)oc3c2)CC1,8.5%
11,COc1cccc(/C=N/NC(=O)c2cc3c(OC)ccc(OC)c3[nH]2)c1O,48.6%
12,Cc1cc(NC(=O)c2cccs2)n(-c2nc3ccccc3[nH]2)n1,35.4%
13,CCCCCn1c(=O)[nH]c2cc(C(=O)N3CCN(Cc4ccc5c(c4)OCO5)CC3)ccc2c1=O,34.6%
14,O=C(Nc1nnc(SCc2c(Cl)cccc2Cl)s1)c1cccc([N+](=O)[O-])c1,83.1% (active)
15,CCN(CC)S(=O)(=O)c1cccc(C(=O)c2c(C)cc3ccccn23)c1,27.9%
16,COc1ccc(CCN2C(=S)N(c3ccc(Cl)cc3)C(=O)C2CC(N)=O)cc1OC (configuration not stated),17.3%
17,Cc1c(C(=O)Nc2nonc2-c2ccc(F)cc2)oc2ccc(F)cc12,77.4% (active)
18,O=C1CCC2S/C(=C/Nc3ccc(C(F)(F)F)cc3)C(=O)N12 (configuration not stated),95.8% (active)
19,COc1cc(OC)c(OC)cc1/C=C1\CCC/C(=C\c2cc(OC)c(OC)cc2OC)C1=O,41.8%
